Data on four compounds can be found in PubChem BioAssay (NCATS).

Results filed as inconclusive are left out. The source made the active and inactive calls. Unless noted, calls follow the shape of the dose curve; as a rule, active = well fitted curve in the direction sought with a large enough effect; inconclusive = small, poorly fitted or top-dose-only effect, or another doubt; inactive = no such curve, though single readings can be large; an effect the other way counts as inactive or inconclusive.

Experiment [1] deals with Estrogen receptor (Homo sapiens) (UniProt P03372). The experiment can be described thus: qHTS assay for small molecule antagonists of estrogen receptor alpha signaling (AID 588513; active = well fitted curve in the direction sought with a large enough effect in the signal ratio, with a control signal flat, not every such curve was filed as active; the % refers to the signal ratio; also: % is scaled to controls: 0 for no effect and ±100 for the full control effect). To be noted: ER-alpha-UAS-bla HEK293, beta-lactamase ratio, antagonist mode; series mostly up to 76.9 µM. Summed up:
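Beta-lactamase reporter, antagonist mode, HEK 293 GripTite cells; 0.5nM E2 stimulus, 18 h, 37 C; CCF4 dye 2 h RT; fluorescence. IC50 and efficacy from Hill fits, normalized to E2 and DMSO.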
Background: qHTS replaces the single test concentration by a dilution series.

For experiment [2] the target is unchanged. Description: qHTS assay for small molecule agonists of estrogen receptor alpha signaling (AID 588514; calls by dose curve;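 also: 0% = vehicle only and 100% = reference agonist; nearly all actives have a fitted effect of over 70% in size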). As to conditions: ER-alpha-UAS-bla HEK293, beta-lactamase ratio, 18 h; series mostly up to 76.8 µM. Summed up: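 Efficacy is expressed against 20 nM 17-beta-estradiol (100%) and DMSO basal (0%); EC50 from Hill equation. Assay: beta-lactamase reporter in ER-alpha-UAS-bla HEK 293 cells, 18 h compound incubation, CCF4 detection.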

Experiment [3] in a line: qHTS assay for small molecule antagonists of peroxisome proliferator-activated receptor delta signaling (AID 588535; active = well fitted inhibition curve with a large enough effect in the signal ratio, with a control signal flat, not every such curve was filed as active; the % refers to the signal ratio;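 as to max response: cells co-treated with a PPAR-delta agonist as stimulator during compound exposure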). To be noted: HEK293T PPARd-UAS-bla, beta-lactamase FRET ratio, 18 h; 460 nm channel. Summed up: (§1)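 Titrations were run on PPAR-delta-UAS-bla HEK293T cells in charcoal/dextran-stripped serum, incubated 18 h at 37 C. CCF4 fluorescence (460/530 nm) after 2 h RT; Hill equation yields IC50 and maximal response.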

The target in experiment [4] is Peroxisome proliferator-activated receptor delta (Homo sapiens) (UniProt Q03181). Described as above. To be noted: HEK293T PPARd-UAS-bla, beta-lactamase FRET ratio, 18 h; series mostly up to 76.7 µM. Summed up:
as §1

The target in experiment [5] is Peroxisome proliferator-activated receptor gamma (Homo sapiens) (UniProt P37231). The experiment can be described thus: qHTS assay for small molecule agonists of peroxisome proliferator-activated receptor gamma signaling (AID 588536; active = well fitted curve in the direction sought with a large enough effect in the signal ratio, with a control signal flat, not every such curve was filed as active; the % refers to the signal ratio). As to conditions: HEK293 PPARg-UAS-bla, beta-lactamase ratio, 16 h, percent of rosiglitazone response, DMSO as zero; series mostly up to 76.7 µM. The method, boiled down: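 Using GeneBLAzer HEK293 cells, response was quantified by CCF4 fluorescence and normalized between basal DMSO (0%) and rosiglitazone 2 uM (100%); curves yielded half-maximal stimulation concentration and efficacy.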
Sequence of Peroxisome proliferator-activated receptor gamma (Homo sapiens) (P37231 whole entry, looked up): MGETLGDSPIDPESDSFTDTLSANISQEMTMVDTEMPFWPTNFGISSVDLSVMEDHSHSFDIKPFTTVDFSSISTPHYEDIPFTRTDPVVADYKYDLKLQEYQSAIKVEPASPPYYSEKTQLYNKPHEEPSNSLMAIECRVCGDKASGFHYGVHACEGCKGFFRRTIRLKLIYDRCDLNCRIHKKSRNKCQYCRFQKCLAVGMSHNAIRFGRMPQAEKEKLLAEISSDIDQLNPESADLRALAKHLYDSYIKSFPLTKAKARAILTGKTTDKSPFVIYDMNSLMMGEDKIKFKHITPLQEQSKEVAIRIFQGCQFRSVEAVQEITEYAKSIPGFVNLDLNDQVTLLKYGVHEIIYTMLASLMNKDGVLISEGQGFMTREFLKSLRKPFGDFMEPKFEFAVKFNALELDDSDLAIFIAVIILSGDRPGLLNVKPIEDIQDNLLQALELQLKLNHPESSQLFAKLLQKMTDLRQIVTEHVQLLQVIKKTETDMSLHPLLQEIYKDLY

The nature of experiment [6]: qHTS assay for small molecule agonists of retinoid X receptor alpha signaling (AID 588544). To be noted: HEK293T RXRa-UAS-bla, beta-lactamase reporter, 18 h; 530 nm emission.
Experiment [7] has as its target Thyroid hormone receptor beta (Homo sapiens) (UniProt P10828). Description: qHTS assay for small molecule agonists of thyroid hormone receptor beta signaling (AID 588545; calls by dose curve;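 also: 0% = DMSO only and 100% = 10 nM T3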). As to conditions: TR-UAS-bla GripTite HEK 293, beta-lactamase ratio, agonist mode, 18 h; series mostly up to 76.7 µM. Summed up: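 Efficacy and EC50 values derive from Hill fits of qHTS titration data, normalized to 10 nM T3 and DMSO-only wells. HEK 293 reporter cells were stimulated for 18 hrs at 37 C, with beta-lactamase activity measured by CCF4 fluorescence.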

A short description of experiment [8]: qHTS assay for small molecule antagonists of retinoid X receptor alpha signaling (AID 588546; active = well fitted inhibition curve with a large enough effect in the signal ratio, with a control signal flat, not every such curve was filed as active; the % refers to the signal ratio;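 also: cells stimulated with 9-cis-retinoic acid as agonist; % is scaled to controls: 0 for no effect and ±100 for the full control effect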). As to conditions: HEK293T RXRa-UAS-bla, beta-lactamase ratio, antagonist mode; measured here: W530 green channel, cytotoxicity proxy. Summed up:
(§2)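 Beta-lactamase reporter inhibition, read as CCF4 fluorescence ratio (ex 405, em 460/530 nm) after 2 h at RT. HEK293T UAS-bla cells, 2500/well, were stimulated with 9-cis-RA at 500 or 100 nM final alongside test compound for 18 h at 37 C.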

The target in experiment [9] is Retinoic acid receptor RXR-alpha (Homo sapiens) (UniProt P19793). The description is as above. To be noted: HEK293T RXRa-UAS-bla, beta-lactamase ratio, antagonist mode. The method, boiled down:
as §2

Experiment [10] addresses Thyroid hormone receptor beta (Homo sapiens) (UniProt P10828). The experiment can be described thus: qHTS assay for small molecule antagonists of thyroid hormone receptor beta signaling (AID 588547; active = well fitted inhibition curve with a large enough effect in the signal ratio, with a control signal flat, not every such curve was filed as active; the % refers to the signal ratio;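 also: cells stimulated with 0.4 nM T3 agonist during compound exposure; % is scaled to controls: 0 for no effect and ±100 for the full control effect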). To be noted: TR-UAS-bla HEK293, beta-lactamase ratio, antagonist mode, 18 h. The method, boiled down:
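Inhibition of T3-driven (0.4nM final) beta-lactamase reporter activity was measured over 0.59 nM to 92 uM compound after 18 h at 37 C. The cells were GripTite HEK293 TR-UAS-bla in charcoal/dextran-stripped serum, with CCF4 ratio read-out and IC50 from Hill fits.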

The nature of experiment [11]: qHTS assay for small molecule activators of the p53 signaling pathway (AID 651743; active = well fitted activation curve with a large enough effect in the signal ratio, not every such curve was filed as active; the % refers to the signal ratio; also: % of control where 0% means no effect). As to conditions: HCT-116 p53RE-bla, beta-lactamase FRET ratio, 16 h; activation: stronger effect = higher value. The method, boiled down: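 After 16 hours compound treatment at 37 C, HCT-116 cells stably expressing p53RE-driven beta-lactamase were loaded with LiveBLAzer B/G FRET substrate for 2 hours at room temperature. Fluorescence intensity served as the p53 activation read-out.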

Experiment [12] is described as follows: qHTS assay for environmental chemicals that activate the Aryl hydrocarbon Receptor (AhR) signaling pathway (AID 651777). Also: % of control where 0% means no effect; nearly all actives have a fitted effect of over 15% in size. As to conditions: 1A2-DRE human hepatoma cells, luciferase, 24 h; activation: stronger effect = higher value. Summed up: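 Human hepatoma 1A2-DRE cells, stably carrying a dioxin response element and CYP1A2 promoter driving luciferase, were exposed to compounds for 24 hr at 37 C and 5% CO2. Luciferase signal was then read after 30 min One-Glo at room temperature.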

Experiment [13] addresses Peroxisome proliferator-activated receptor alpha (Homo sapiens) (UniProt Q07869). The experiment can be described thus: qHTS assay for small molecule agonists of the peroxisome proliferator-activated receptor alpha (PPARalpha) signaling pathway (AID 651778). Also: % of control where 0% means no effect. To be noted: PathHunter PPARalpha complementation, chemiluminescence, 6 h; max response: stronger effect = higher value. The method, boiled down:
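Chemiluminescence from complemented enzyme reported PPARalpha activation in cells after 6 hr of compound treatment at 37 C. The detection reagent was incubated for 60 min at room temperature, and compounds were scored as agonists.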

The nature of experiment [14]: qHTS assay for small molecule agonists of the antioxidant response element (ARE) signaling pathway measured by Nrf2-dependant transcriptional activity (AID 720636; active = well fitted curve in the direction sought with a large enough effect in the repeat runs; an effect the other way counts as inactive or inconclusive; also: % of control where 0% means no effect). To be noted: ARE-luc HepG2, Nrf2 luciferase reporter, 16 h; series mostly up to 92.4 µM. The method, boiled down: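 ARE-luc HepG2 cells carrying an Nrf2-responsive luciferase reporter were plated in medium with 1% dialyzed FBS, left 6 hr at 37 C to attach, then exposed to compound for 16 hr. Luciferase luminescence was read after ONE-Glo addition.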

A short description of experiment [15]: qHTS assay for small molecule agonists of the antioxidant response element (ARE) signaling pathway measured by Nrf2-dependant transcriptional activity - cell viability counter screen (AID 720653; active = well fitted curve in the direction sought with a large enough effect in the repeat runs; an effect the other way counts as inactive or inconclusive; also: % is scaled to controls: 0 for no effect and ±100 for the full control effect). To be noted: ARE-bla HepG2 viability, CellTiter-Glo ATP luminescence, 16 h; max response: stronger effect = lower value. The method, boiled down: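 Cytotoxicity counter screen: intracellular ATP quantified by CellTiter-Glo luminescence in the same ARE-bla HepG2 plates, after 16 h compound exposure and a 2 h beta-lactamase substrate step.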

Experiment [16] is described as follows: qHTS assay for cell viability of HEK293 cells (AID 743288). Also: % is scaled to controls: 0 for no effect and ±100 for the full control effect; nearly all actives have a fitted effect of over 50% in size. As to conditions: ATP luminescence (CellTiter-Glo), 18 h; max response: stronger effect = lower value. Summed up:
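ATP luminescence (CellTiter-Glo) reports metabolically competent cell number after parental HEK293 cells, 2,000/well, were treated with DMSO-dissolved compounds for 18 h at 37 C; reagent incubation 30 min, room temperature.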

The nature of experiment [17]: qHTS assay for cell viability of the p53RE-bla HCT-116 cell line (AID 743292). Also: % is scaled to controls: 0 for no effect and ±100 for the full control effect; nearly all actives have a fitted effect of over 55% in size. As to conditions: p53RE-bla HCT-116 viability, ATP luminescence, 16 h; series mostly up to 95 µM. The method, boiled down:
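CellSensor p53RE-bla HCT-116 cells, 4,000/well, preincubated 5 h at 37 C, then exposed to compounds in DMSO for 16 h at 37 C. Viability read as CellTiter-Glo luminescence (intracellular ATP) after 30 min at room temperature.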

The target in experiment [18] is Nuclear receptor subfamily 1 group I member 2 (Rattus norvegicus) (UniProt Q9R1A7). The experiment can be described thus: qHTS assay for small molecule activators of the rat pregnane X receptor (rPXR) signaling pathway (AID 651751; call rule not given here; also: 0% is about no effect). To be noted: rPXR reporter cells, luciferase (One-Glo), 24 h.
Sequence of Nuclear receptor subfamily 1 group I member 2 (Rattus norvegicus) (Q9R1A7 whole entry, looked up): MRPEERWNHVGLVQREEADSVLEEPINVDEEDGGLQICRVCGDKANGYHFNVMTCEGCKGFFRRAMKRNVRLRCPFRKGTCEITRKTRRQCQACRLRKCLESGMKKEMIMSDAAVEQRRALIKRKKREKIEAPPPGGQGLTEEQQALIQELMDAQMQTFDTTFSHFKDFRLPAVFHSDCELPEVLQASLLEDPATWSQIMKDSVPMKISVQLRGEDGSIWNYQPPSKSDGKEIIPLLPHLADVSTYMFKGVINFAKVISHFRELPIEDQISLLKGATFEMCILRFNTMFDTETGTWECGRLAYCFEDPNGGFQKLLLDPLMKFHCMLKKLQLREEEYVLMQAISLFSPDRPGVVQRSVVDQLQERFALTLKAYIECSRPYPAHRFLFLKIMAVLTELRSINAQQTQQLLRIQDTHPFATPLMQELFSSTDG
For experiment [19], the target named is Glucocorticoid receptor (Homo sapiens) (UniProt P04150). Description: qHTS assay for small molecule agonists of glucocorticoid receptor signaling (AID 588532; active = well fitted curve in the direction sought with a large enough effect in the signal ratio, with a control signal flat; the % refers to the signal ratio;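 also: 100% = dexamethasone at 0.1 µM and 0% = DMSO only wells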). As to conditions: HeLa MMTV-bla, beta-lactamase ratio, agonist, 18 h; stronger effect = higher value; percent of dexamethasone control, DMSO zero. Summed up: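 Agonist-mode qHTS: GRE-driven beta-lactamase in HeLa cells exposed 18 h to titrated compounds (up to 92 uM), then CCF4 ratio read after 2 h at RT; Hill-fitted EC50, efficacy relative to 0.1 uM dexamethasone.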
Sequence of Glucocorticoid receptor (Homo sapiens) (P04150 whole entry, looked up): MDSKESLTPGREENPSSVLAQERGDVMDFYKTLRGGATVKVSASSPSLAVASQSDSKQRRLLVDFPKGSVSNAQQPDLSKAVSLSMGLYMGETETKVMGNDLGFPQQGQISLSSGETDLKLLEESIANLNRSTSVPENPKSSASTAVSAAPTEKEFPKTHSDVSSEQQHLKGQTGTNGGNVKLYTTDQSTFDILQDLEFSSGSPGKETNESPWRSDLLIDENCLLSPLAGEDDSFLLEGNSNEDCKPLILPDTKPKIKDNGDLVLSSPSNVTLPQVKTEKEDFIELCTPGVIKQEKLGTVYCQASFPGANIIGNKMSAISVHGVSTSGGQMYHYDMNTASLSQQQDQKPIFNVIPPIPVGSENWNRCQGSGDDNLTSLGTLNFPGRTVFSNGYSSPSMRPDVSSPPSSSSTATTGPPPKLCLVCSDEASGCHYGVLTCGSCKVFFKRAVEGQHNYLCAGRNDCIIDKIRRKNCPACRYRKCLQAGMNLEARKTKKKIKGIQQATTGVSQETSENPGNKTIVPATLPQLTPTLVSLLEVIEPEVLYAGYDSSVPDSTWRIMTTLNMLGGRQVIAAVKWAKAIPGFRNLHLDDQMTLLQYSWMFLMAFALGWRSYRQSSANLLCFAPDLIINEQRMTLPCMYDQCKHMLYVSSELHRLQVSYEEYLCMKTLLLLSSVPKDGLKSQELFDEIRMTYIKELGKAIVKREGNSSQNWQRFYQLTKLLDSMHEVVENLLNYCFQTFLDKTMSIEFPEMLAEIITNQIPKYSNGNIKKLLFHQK

A short description of experiment [20]: qHTS assay for small molecule activators of the human pregnane X receptor (PXR) signaling pathway (AID 720659; call rule not given here; also: 0% is about no effect). To be noted: DPX-2 HepG2 CYP3A4-luciferase, 24 h; series mostly up to 92.3 µM.

Sequence of Estrogen receptor (Homo sapiens) (P03372 whole entry, looked up): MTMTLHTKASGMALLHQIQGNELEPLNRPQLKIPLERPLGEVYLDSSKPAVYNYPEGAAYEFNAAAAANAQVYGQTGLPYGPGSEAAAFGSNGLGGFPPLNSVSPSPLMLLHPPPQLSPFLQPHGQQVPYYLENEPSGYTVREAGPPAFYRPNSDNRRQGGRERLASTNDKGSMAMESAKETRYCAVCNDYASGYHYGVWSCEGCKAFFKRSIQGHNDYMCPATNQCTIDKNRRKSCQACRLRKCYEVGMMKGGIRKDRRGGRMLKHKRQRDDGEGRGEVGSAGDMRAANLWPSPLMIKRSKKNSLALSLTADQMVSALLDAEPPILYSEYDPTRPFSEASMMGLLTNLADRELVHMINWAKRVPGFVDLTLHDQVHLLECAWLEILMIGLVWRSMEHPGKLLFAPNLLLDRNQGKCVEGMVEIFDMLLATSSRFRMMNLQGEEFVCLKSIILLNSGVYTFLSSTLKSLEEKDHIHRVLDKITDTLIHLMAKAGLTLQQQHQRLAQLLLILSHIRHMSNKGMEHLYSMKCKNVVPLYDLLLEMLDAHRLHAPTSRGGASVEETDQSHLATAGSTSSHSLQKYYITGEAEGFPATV
Sequence of Peroxisome proliferator-activated receptor delta (Homo sapiens) (Q03181 whole entry, looked up): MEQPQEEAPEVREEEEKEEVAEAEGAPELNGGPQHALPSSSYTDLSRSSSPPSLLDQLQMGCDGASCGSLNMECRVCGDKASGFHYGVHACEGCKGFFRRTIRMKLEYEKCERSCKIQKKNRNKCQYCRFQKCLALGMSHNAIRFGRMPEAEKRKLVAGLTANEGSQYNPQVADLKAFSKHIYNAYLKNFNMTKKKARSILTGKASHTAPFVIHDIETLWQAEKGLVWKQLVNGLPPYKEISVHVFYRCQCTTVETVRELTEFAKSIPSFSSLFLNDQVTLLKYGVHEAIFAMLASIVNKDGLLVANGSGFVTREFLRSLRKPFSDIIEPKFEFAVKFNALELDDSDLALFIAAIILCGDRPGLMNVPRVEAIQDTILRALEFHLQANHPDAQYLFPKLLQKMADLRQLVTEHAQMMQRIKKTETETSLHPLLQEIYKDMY
Sequence of Retinoic acid receptor RXR-alpha (Homo sapiens) (P19793 whole entry, looked up): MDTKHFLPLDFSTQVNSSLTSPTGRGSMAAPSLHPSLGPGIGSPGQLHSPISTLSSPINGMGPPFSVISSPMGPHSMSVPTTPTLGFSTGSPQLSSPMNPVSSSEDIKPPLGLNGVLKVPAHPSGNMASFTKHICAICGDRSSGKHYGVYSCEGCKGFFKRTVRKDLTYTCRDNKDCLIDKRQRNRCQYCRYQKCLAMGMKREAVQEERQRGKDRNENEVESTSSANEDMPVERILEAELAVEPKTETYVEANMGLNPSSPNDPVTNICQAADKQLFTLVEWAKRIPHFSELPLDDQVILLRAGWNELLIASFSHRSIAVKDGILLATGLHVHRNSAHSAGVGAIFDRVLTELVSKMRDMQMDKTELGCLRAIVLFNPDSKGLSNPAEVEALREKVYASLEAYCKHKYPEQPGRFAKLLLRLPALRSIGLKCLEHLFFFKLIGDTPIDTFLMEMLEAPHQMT
Sequence of Peroxisome proliferator-activated receptor alpha (Homo sapiens) (Q07869 whole entry, looked up): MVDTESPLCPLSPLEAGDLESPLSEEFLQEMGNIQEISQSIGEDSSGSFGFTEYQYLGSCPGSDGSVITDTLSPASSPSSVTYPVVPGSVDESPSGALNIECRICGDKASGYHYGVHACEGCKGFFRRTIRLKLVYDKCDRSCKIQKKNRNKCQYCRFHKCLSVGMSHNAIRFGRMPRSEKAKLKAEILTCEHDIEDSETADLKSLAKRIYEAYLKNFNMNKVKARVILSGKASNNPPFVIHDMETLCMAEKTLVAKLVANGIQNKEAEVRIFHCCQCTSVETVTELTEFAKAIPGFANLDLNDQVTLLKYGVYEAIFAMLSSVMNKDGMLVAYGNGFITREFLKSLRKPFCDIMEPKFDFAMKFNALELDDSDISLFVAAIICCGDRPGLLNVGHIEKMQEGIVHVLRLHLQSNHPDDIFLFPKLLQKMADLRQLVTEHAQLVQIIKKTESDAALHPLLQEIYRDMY
Sequence of Thyroid hormone receptor beta (Homo sapiens) (P10828 whole entry, looked up): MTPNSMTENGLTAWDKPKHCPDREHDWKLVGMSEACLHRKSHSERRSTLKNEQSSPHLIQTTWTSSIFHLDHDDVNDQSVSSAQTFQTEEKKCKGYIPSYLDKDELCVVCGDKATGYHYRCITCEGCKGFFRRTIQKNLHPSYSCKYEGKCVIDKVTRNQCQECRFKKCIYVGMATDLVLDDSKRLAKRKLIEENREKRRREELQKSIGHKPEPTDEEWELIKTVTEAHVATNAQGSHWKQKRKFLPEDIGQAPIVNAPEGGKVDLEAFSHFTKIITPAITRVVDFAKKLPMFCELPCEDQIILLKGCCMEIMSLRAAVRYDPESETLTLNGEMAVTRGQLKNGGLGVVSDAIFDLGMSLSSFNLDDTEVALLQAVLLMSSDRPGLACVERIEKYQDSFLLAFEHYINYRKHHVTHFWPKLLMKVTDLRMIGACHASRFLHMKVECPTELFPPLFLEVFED

On to `CC(C)Cc1c(C(=O)O)c(C(F)F)nc(C(F)(F)F)c1C1=NCCS1`, for which the Potency entry in experiment [1], in experiment [2], in [4], in [7], in [14] and in experiment [17] was “inactive” throughout. The max response is 45.9% in experiment [3]; -17.4% in experiment [6]; -0.767% in experiment [8]; 6.24% (inactive) in experiment [9]; -0.845% (inactive) in [13]; 3.82% (inactive) in [15]. Further, the max response was -5.4% (inactive) in experiment [16] and -2.45% (inactive) in experiment [18]. In experiment [5], the result was inactive. Besides, the activity change % (negative = inhibition) in [10] is -21.3% (inactive). Moreover, the activation in experiment [11] is -1.35% (inactive); in [12], -4.01% (inactive).
For the compound `C=C(C)C(=O)OCCCCCCCCCCCCCCCC`, the Potency result in experiment [1], in [2], in experiment [4], in [14] and in experiment [17] was “inactive” in each case. The activation in experiment [19] is 0.746% (inactive); in experiment [11], -3.74% (inactive); in experiment [12], 0.0765% (inactive). The max response is -9.92% in experiment [3]; -13% in [6]; -3.04% in experiment [8]; -1.04% (inactive) in experiment [9]; -2.7% (inactive) in experiment [13]; 0.407% (inactive) in experiment [15]. Further, the figures for the max response in experiment [16] and in [18] were -1.34% (inactive) and 2.75% (inactive), respectively. Moreover, the outcome in [5] and in experiment [20] was inactive. Moreover, the activity change % (negative = inhibition) in experiment [10] is -5.63% (inactive).
On to `O=C1CCCC/C=C/CCCCCCCCCO1`, for which the Potency entry in experiment [1], in experiment [2], in experiment [4], in experiment [7], in [14] and in [17] was “inactive” in each case. Besides, the values for the activation in experiment [19], in experiment [11] and in experiment [12] were -15.4% (inactive), 0.177% (inactive) and -0.496% (inactive), respectively. In addition, the max response was -0.124% in experiment [3]; -14.2% in experiment [6]; -16.9% in [8]; 5.91% (inactive) in experiment [9]; 11.1% (inactive) in [13]; 0.0367% (inactive) in experiment [15]. Moreover, the results for the max response in experiment [16] and in experiment [18] were 4.39% (inactive) and -0.578% (inactive), respectively. In addition, the result in experiment [5] and in experiment [20] was inactive. Further, the activity change % (negative = inhibition) in [10] was -13.1% (inactive).
On to `COC(=O)c1ccccc1S(=O)(=O)NC(=O)Nc1nc(OC(F)F)cc(OC(F)F)n1`, for which the Potency result in [1], in experiment [2], in experiment [4], in experiment [7], in experiment [14] and in experiment [17] was “inactive” each time. In addition, the results for the activation in experiment [19], in [11] and in experiment [12] were -5.76% (inactive), -4.45% (inactive) and -0.662% (inactive), respectively. Besides, the max response in experiment [3] is -18.5%; in experiment [6], -18.6%; in [8], -7.16%; in [9] it was -2.35% (inactive); in experiment [13] it was -0.141% (inactive); in experiment [15] it was 4.57% (inactive). The max response is 0.401% (inactive) in [16] and 1.81% (inactive) in experiment [18]. The result in [5] and in [20] was inactive.
